Compounds without any hit were thinned out: in the full panel of roughly 83,000, 20% have a hit.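 Each cell line was grown in a 96-well plate and treated with one concentration of compound for 48 hours. Values below 10 were considered active.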 Activity calls are given as the source filed them.
What follows are compounds tested on HCT-116 colon (assay: NCI-60 one-dose screen, 48 h (100 = growth as untreated, 0 = no growth, -100 = all killed)). Conditions: 10 µM unless noted.
Method: Growth inhibition of the HCT-116 human tumor cell line is measured as a screen for anti-cancer activity. Cells are grown in 96 well plates and exposed to the test compound for 48 hours. Compounds are tested at a single concentration, which is 10^-5 M for most compounds. The reported endpoint is percent growth (GI% or GIPRCNT), where numbers from 0 - 100% represent growth inhibition, and numbers from -100% - 0 represent cell death. For example, a value of 40 represents 60% growth inhibition. A value of 0 means no net growth occurred over the course of the experiment. A value of -40 indicates 40% of cells at the beginning of the experiment died by the end of the experiment. A value of -100 means all cells are dead at the end of the experiment.
NCI-60 Human Tumor Cell Lines Screen was performed using the standard one-dose NCI protocol, which is described in more detail at https://dtp.cancer.gov/discovery_development/nci-60/default.htm.
Compounds with GIPRCNT values below 10 were considered active. Activity score was based on GIPRCNT using the following formula: […]
Score is 0 for GIPRCNT values of 100 or above, 50 for GIPRCNT values of 0, and 100 for GIPRCNT values of -100.

Structure (SMILES) | growth
C[C@@H](C[C@H](CC1CC1)c1ccccc1)c1ccc2ccccc2c1 | 98.6% (inactive)
CC1=NOCC(=O)N1 | 98.5% (inactive)
CSCCC1NC(=O)C(C(C)=Nc2ccccc2)=C1O (stereo not given) | 107% (inactive)
COS(=O)(=O)CCN(CCOS(C)(=O)=O)S(C)(=O)=O | 100% (inactive)
CCCCCCCCCCCCCCC(C(=O)OCC)C(=O)OCC | 109% (inactive)
CCCC(CCC)NCC(O)c1cc(-c2ccc(C(F)(F)F)cc2)nc(C(F)(F)F)c1 (stereo not given) | -70.8% (active)
CC1=C(C(=O)Nc2ccc(F)cc2)C(c2ccc(C)cc2)C2=C(CC(C)(C)CC2=O)N1 (stereo not given) | 96.3% (inactive)
COc1ccc(/C(=C\c2cc(OC)c(OC)c(OC)c2)C(=O)N2CCNCC2)cc1 | 94.5% (inactive)
CCC(=O)NC(O)C(Cl)(Cl)C(C)Cl (stereo not given) | 103% (inactive)
CC(C)N1CCN(c2ccncc2S(=O)(=O)N2CCN(C)CC2)CC1 | 100% (inactive)
CCOC(=O)NNc1cccc(Cl)c1 | 111% (inactive)
CC(=O)OC1Oc2cc(C)c(C)cc2-c2oc(=O)c(-c3ccc(F)cc3)cc21 (stereo not given) | 32.2% (inactive)
CCCc1n(Cc2ccc3ccccc3n2)cc[n+]1Cc1ccc2ccccc2n1 | 22.9% (inactive)
COc1ccc2c(c1)N(CCO)C1=C(C(=O)OC1)C2c1cccc(Br)c1 (stereo not given) | 3.89% (active)
COc1ccc(CCN2COc3c([C@@H](C)CCC=C(C)C)ccc(C)c3C2)cc1OC | 25.9% (inactive)
Cc1cc(NC(=O)c2ccc(N)cc2)ccc1N=Nc1ccc2cc(S(=O)(=O)O)cc(S(=O)(=O)O)c2c1 | 111% (inactive)
COc1ccc(-c2oc(=O)ccc2-c2cc(OC)c(OC)c(OC)c2)cc1F | 60.2% (inactive)
CC(C)N=C1CCCC1C(=S)SSC(=S)C1CCCC1=NC(C)C (stereo not given) | 51.4% (inactive)
COc1ccc(/C=C2\CCCC3=C2N=C2SC(C)=NN2C3c2ccc(OC)c(OC)c2)cc1OC (stereo not given) | -28.1% (active)
COc1c(C(=O)/C=C/c2ccc(C)o2)c(O)cc2occc12 | 52.8% (inactive)

Structure (SMILES) | growth
OC(c1cc2cc(Cl)ccc2c2cc(C(F)(F)F)ccc12)C1CCCCN1 (stereo not given) | -85.8% (active)
CCSc1ccc([C@@H]2[C@@H](N)C(=O)N2c2cc(OC)c(OC)c(OC)c2)cc1 | 10.2% (inactive)
Cc1cc(Cl)c2ccc(N(C)C)cc2n1 | 105% (inactive)
COc1cc(NC(C)CCCN)c2ncccc2c1Oc1ccc(Cl)cc1 (stereo not given) | 58.3% (inactive)
COc1ccc(/C(=C\c2cc(OC)c(OC)c(OC)c2)C(=O)Nc2nc3ccc(Cl)cc3s2)cc1 | 86.8% (inactive)
CC(C)COC(=O)NC(C)(C)C | 105% (inactive)
CCOC(=O)c1ccc(N(CCC(=O)O)C(C)=O)cc1 | 104% (inactive)
CNC(=O)c1ccccc1Sc1ccc2c(/C=C/c3ccccn3)n[nH]c2c1 | 29.9% (inactive)
COc1ccc(C2C=C(c3ccc(Cl)cc3)N=C3SC=CN32)cc1 (stereo not given) | 104% (inactive)
O=C1C=CC(=O)N1c1cccc(N2C(=O)C=CC2=O)c1 | 24.7% (inactive)
Cc1cccc(C(=O)O)n1 | 99.2% (inactive)
C#CC[C@@H]1C[C@]2(C)[C@H]3CC[C@@H]4[C@H]5C(C(=C)C)CC[C@]5(C(=O)NCCCCN)CC[C@@]4(C)[C@]3(C)CC[C@H]2C(C)(C)[C@H]1OC(C)=O (stereo not given in full) | -85.7% (active)
CC(C)OC(=O)c1ccc([N+](=O)[O-])cc1 | 110% (inactive)
O=C(C=P(c1ccccc1)(c1ccccc1)c1ccccc1)CCl | -70.2% (active)
CC(=O)OC1Oc2ccccc2-c2oc3nc(=N)n(C)c-3cc21 (stereo not given) | 100% (inactive)
CCc1ccc(Nc2ncnc3c2cnn3-c2cccc(Br)c2)cc1 | 96.1% (inactive)
CSC(=S)N/N=C(\C)c1ccccn1 | 9.68% (active)
NC(=Nc1ccccc1)SCCCSC(N)=Nc1ccccc1 | 90.5% (inactive)
c1ccc(C2=Nc3ccccc3SC2)cc1 | 96.7% (inactive)
COc1cc2nccc(Oc3ccc(NC(=O)C4(C(=O)Nc5c(F)cc(F)cc5F)CC4)cc3)c2cc1Oc1ccc(N)cn1 | 56.6% (inactive)
